Test results reported in PubChem BioAssay.
Unmarked numbers belong to inactive results. Calls of active or inactive are those of the source.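 How the source made its calls: active means mean inhibition above 46.5%, the solvent-only control mean plus 3 SD; inactive means the rest.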

The compounds below were run against Nuclear receptor coactivator 2 (Homo sapiens) (UniProt Q15596) (assay: inhibition of GAL4-SRC2 driven luciferase expression – cell-based, luminescence, HEK293, triplicate, confirmation (AID 652008;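 further: 0% = DMSO-treated cells and 100% = Gossypol at 36 µM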)). Conditions: HEK293 GAL4-SRC2 luciferase reporter, at 8.9 µM, active compounds read high.
Nuclear receptor coactivator 2 (Homo sapiens), sequence (Q15596 whole entry, looked up, the tested form may be a part): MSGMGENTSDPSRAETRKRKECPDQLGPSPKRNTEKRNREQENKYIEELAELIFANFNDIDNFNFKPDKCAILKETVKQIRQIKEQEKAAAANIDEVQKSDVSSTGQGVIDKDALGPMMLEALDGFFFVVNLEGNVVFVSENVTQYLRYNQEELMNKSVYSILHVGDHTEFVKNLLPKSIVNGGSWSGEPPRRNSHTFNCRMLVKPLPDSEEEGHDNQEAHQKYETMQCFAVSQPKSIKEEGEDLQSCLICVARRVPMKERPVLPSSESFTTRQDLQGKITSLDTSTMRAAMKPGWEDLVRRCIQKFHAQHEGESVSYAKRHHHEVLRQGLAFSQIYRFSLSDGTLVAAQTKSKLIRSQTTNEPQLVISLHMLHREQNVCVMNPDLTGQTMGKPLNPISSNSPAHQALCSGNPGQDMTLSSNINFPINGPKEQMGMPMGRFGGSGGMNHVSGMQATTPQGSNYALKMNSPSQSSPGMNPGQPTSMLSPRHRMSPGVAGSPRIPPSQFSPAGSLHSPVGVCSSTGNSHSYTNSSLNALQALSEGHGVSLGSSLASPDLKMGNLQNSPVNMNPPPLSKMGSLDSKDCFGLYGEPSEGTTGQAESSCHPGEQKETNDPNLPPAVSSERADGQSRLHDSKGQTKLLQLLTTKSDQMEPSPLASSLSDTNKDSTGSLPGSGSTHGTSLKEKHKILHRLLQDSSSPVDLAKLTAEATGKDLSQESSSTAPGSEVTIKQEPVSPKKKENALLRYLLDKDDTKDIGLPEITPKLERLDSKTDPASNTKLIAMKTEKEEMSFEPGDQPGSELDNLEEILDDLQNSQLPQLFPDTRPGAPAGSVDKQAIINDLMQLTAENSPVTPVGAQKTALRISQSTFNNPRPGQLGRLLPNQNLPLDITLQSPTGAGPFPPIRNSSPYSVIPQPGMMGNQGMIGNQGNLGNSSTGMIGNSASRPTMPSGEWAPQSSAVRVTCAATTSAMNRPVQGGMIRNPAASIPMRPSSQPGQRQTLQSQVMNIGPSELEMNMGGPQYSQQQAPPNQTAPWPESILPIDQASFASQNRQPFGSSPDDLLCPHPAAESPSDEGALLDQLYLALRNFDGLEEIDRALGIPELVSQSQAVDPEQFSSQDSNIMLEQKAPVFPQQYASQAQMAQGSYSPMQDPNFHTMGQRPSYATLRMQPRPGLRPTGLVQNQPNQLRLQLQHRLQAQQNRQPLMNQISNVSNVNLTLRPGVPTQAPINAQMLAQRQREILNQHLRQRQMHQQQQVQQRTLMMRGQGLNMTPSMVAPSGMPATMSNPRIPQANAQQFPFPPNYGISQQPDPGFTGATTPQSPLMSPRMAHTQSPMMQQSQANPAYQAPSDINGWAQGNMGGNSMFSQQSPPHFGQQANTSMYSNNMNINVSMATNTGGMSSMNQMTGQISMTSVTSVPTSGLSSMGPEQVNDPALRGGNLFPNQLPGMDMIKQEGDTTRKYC
Work on `c1nnc2c3c4c(sc3ncn12)CCC4` yielded an inhibition of 26.2%. For `CC(=O)c1ccc(OCCCC(=O)Nc2ccc(C)c(S(=O)(=O)N3CCCCC3)c2)cc1`, the inhibition was -2.06%. Work on `CCCc1nc(SCC(=O)Nc2cc(C)on2)c2ccccc2n1` yielded an inhibition of 10.1%. In the case of `Cc1cc(=O)oc2cc(OC(C)C(=O)NCCc3ccc(S(N)(=O)=O)cc3)ccc12` (centres undefined), the inhibition is reported as -12.7%. With `COc1ccc(C(NC(=O)C2CCN(CCCOc3ccccc3)CC2)c2cccs2)cc1` (centres undefined) the inhibition was 3.49%. `COCCNC(=O)/C(C#N)=C/c1cc(C(C)C)c(OC)cc1C` gave an inhibition of 16.8%. For `C[C@H]1CN([C@@H](C)CO)S(=O)(=O)c2ccc(Br)cc2O[C@H]1CN(C)Cc1ccccc1F`, the inhibition was 16.8%. With `Clc1cccc(-c2nc(-c3ccccn3)no2)c1` the inhibition was 7.62%. For `CN(C)c1ccc(/C=C2\SC(=O)N(CCc3nnc(N)s3)C2=O)cc1`, the inhibition was 27.1%. In the case of `Cc1ccc(C2=[N+]([O-])C3(CCCCC3=O)N(O)C2(C)C)cc1` (centres undefined), the inhibition is reported as -2.69%. For `O=c1cc(-c2ccc(O)cc2)oc2ccc3ccccc3c12`, the inhibition was 50.8% (active). `Cc1ccc([C@@H]2CC=C(C(=O)O)[C@H](c3ccccc3)N2S(=O)(=O)c2ccccc2C)cc1` was tested, and the inhibition was -13%. `CC(C)(C)c1ccc(C(=O)CCC(=O)OCC(=O)NCCc2ccc(S(N)(=O)=O)cc2)cc1` showed an inhibition of 37.1%. With `CC(=NNc1ccc2ccccc2n1)c1ccccn1` the inhibition was 89.3% (active). Compound `Cc1ccc(NC(=O)C2(C)CCN2C(=O)CC(c2ccccc2)c2ccccc2)cc1` (centres undefined) has an inhibition of -7.67%. `COc1ccc(S(=O)(=O)N2CCCC(C(=O)NCc3ccncc3)C2)cc1` (centres undefined) was tested, and the inhibition was 10.6%. In the case of `O=C(CCCN1C(=O)/C(=C/c2cccc(Br)c2)SC1=S)NCCCN1CCOCC1`, the inhibition is reported as 10.6%. With `Cc1nnc(NC(=O)c2nc(S(=O)(=O)Cc3ccccc3)ncc2Cl)s1` the inhibition was 22.4%. `COC(=O)c1ccc2c(=O)[nH]c(COC(=O)c3[nH]c(C)c(C(C)=O)c3C)nc2c1` was tested, and the inhibition was 12.3%. Compound `COC(=O)c1cc(=O)n(-c2ccccc2)c(=Nc2ccccc2)s1` has an inhibition of 24.4%. In the case of `CCC(C)C(NC(=O)OCc1ccccc1)C(=O)OCN1C(=O)c2ccccc2C1=O` (centres undefined), the inhibition is reported as -8.71%. With `COc1ccccc1NC(=S)N1CCCCCC1` the inhibition was -14.3%. `COc1ccc(NC(=O)c2cccc(N3C(=O)c4cccc([N+](=O)[O-])c4C3=O)c2)cc1` showed an inhibition of -27.1%. With `CCn1c(Oc2ccccc2)nc2c1c(=O)n(C)c(=O)n2C` the inhibition was 42.6%. With `Cc1nc(-c2ccc(NC(=O)c3ccco3)cc2)cs1` the inhibition was 60.4% (active). Work on `COC(=O)[C@]12C[C@H](CC(=O)N3CCCCC3)C(=O)N(Cc3ccco3)C1=C[C@H](C(C)C)O[C@@H]2C1CC1` yielded an inhibition of -14.3%. For `Cc1ccc2cc(CN(Cc3ccco3)S(=O)(=O)c3c(C)ccc4nsnc34)c(=O)[nH]c2c1`, the inhibition was 14.2%. For `O=C(c1cccc2c1-c1ccccc1/C2=N/O)N1CCCCC1`, the inhibition was 30%. In the case of `CCN(CC)S(=O)(=O)c1ccc(/C=C/C(=O)OCC(=O)NCc2ccc3c(c2)OCO3)cc1`, the inhibition is reported as -11.1%. In the case of `Cc1ccc2sc(N(CCCN(C)C)C(=O)CN3C(=O)c4ccccc4C3=O)nc2c1C`, the inhibition is reported as 3.74%. With `C(=N\Nc1nc2ccccc2s1)/c1ccccn1` the inhibition was 52.3% (active). Work on `Nc1nc(CCl)nc(Nc2ccccc2)n1` yielded an inhibition of 8.83%. With `Cc1ccc([N+](=O)[O-])cc1N(CC(=O)Nc1ccc(S(=O)(=O)Nc2cccc(C(F)(F)F)c2)cc1)S(C)(=O)=O` the inhibition was -3.19%. In the case of `Cc1ccc(C(=O)OCC(=O)NC2CCCC(C)C2C)cc1S(=O)(=O)N1CCCCC1` (centres undefined), the inhibition is reported as 9.97%. Work on `C[C@@H]1C(c2ccc(F)cc2)=NN(c2ccccc2)[C@H]1C(=O)N1CCOC1=O` yielded an inhibition of -21.5%. Work on `Cc1ccc(Nc2nc(N)nc(CN3CCN(Cc4ccc5c(c4)OCO5)CC3)n2)cc1` yielded an inhibition of -18.2%. For `Cc1ccc(C2CC(c3cccs3)=NN2C(=O)CSC2=NCCS2)cc1` (centres undefined), the inhibition was 16.1%. `O=C(C(O)c1ccc(Br)cc1)N1CCC(Nc2ccc3[nH]ncc3c2)CC1` (centres undefined) showed an inhibition of -7.36%. `Cc1ccc(S(=O)(=O)CC(=O)N(CCCN(C)C)c2nc3ccc(C)cc3s2)cc1` showed an inhibition of 15.1%.
